# Results from PubChem BioAssay AID1347418 (Sanford-Burnham Center for Chemical Genomics, 2020).
# Where “and” joins values, the source holds several entries; their conditions need not be identical. Equal values may be shown once. Out of some 1,300 compounds screened, about 750 (58%) were called active. The list shows a part of the results.
# Target: Sulfhydryl oxidase 1 (Homo sapiens) (UniProt O00391)
# Assay: QSOX1 enzyme inhibitors, primary screen, biochemical, ROS-Glo H2O2 luminescence, HTS (AID 1347418)
# Conditions: recombinant QSOX1, ROS-Glo H2O2 luminescence; at 12.5 µM; active compounds read high; active = any value above zero
# Sulfhydryl oxidase 1 (Homo sapiens), sequence (O00391 whole entry, looked up): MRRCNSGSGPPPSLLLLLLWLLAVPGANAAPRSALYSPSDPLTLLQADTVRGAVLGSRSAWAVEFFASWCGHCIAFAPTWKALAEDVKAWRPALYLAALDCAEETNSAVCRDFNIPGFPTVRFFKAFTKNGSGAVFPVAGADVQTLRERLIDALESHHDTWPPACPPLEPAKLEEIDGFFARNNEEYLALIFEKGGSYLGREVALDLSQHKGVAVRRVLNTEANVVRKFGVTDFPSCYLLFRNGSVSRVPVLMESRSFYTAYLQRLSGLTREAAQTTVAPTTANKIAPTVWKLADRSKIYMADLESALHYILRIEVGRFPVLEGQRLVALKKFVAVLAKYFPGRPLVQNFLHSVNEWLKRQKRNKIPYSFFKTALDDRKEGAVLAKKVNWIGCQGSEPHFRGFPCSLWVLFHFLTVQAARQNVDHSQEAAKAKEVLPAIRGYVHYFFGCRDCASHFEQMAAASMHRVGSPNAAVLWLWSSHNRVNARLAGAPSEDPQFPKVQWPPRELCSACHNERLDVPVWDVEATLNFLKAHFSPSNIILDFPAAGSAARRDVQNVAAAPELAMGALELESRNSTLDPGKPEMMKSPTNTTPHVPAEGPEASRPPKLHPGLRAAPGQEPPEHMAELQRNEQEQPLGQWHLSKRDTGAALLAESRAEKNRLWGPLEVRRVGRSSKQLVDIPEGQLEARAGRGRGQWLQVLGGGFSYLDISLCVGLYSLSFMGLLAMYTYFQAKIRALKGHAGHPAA
row,Compound,inhibition
1,O=c1[nH]cnc2[nH]ncc12,7.1% (active)
2,O=C(c1ccc(F)cc1)C1CCN(CCn2c(=O)[nH]c3ccccc3c2=O)CC1,1.5% (active)
3,CCN(CC)CC#CCOC(=O)C(O)(c1ccccc1)C1CCCCC1 (stereo not drawn),-2.5% (inactive)
4,Nc1ncnc2c1nc(Sc1ccc(Cl)cc1)n2C1OC2COP(=O)(O)O[C@@H]2[C@@H]1O (stereo partly drawn),1.8% (active)
5,O=C(c1ccc(OCCN2CCCCC2)cc1)c1c(-c2ccc(O)cc2)sc2cc(O)ccc12,20.1% (active)
6,Clc1ccc(Cn2c(CN3CCCC3)nc3ccccc32)cc1,-0.7% (inactive)
7,NC[C@@H]1O[C@H](C23CC4CC(CC(C4)C2)C3)Cc2c1ccc(O)c2O,17.8% (active)
8,O=C(N[C@@H](Cc1ccccc1)C(=O)CCl)OCc1ccccc1,-6.4% (inactive)
9,Cc1nc2n(c(=O)c1CCN1CCC(c3noc4cc(F)ccc34)CC1)CCCC2O (stereo not drawn),1.5% (active)
10,O=c1onc2cnc3ccccc3n12,1.7% (active)
11,Cc1cccc(C2CN(C)CCc3c2cc(O)c(O)c3Cl)c1 (stereo not drawn),25% (active)
12,CC1CCN=C(N)S1 (stereo not drawn),-1.8% (inactive)
13,O=c1onc2n1-c1cc(Br)ccc1OC2,-0.8% (inactive)
14,Brc1c(Br)c(Br)c2[nH]cnc2c1Br,3.9% (active)
15,O=C(NCCN1CCOCC1)c1ccc(Cl)cc1,-3.4% (inactive)
16,COC(=O)C1=C(C)NC(C)=C(C(=O)OCCN(C)Cc2ccccc2)C1c1cccc([N+](=O)[O-])c1 (stereo not drawn),-1.6% (inactive)
17,NC(=S)c1ccc[n+]([C@@H]2O[C@@H](COP(=O)([O-])OP(=O)(O)OC[C@H]3O[C@@H](n4cnc5c(N)ncnc54)C(OP(=O)(O)O)[C@H]3O)C(O)C2O)c1 (stereo partly drawn),3.1% (active)
18,CC(N)C(=O)OC(C)(C)Cc1ccc(Cl)cc1 (stereo not drawn),-3.5% (inactive)
19,COc1ccc2c(c1)CCC1C2CC[C@@]2(C)C1CC[C@@H]2NCCCCCCN1C(=O)C=CC1=O (stereo partly drawn),-7.4% (inactive)
20,COC(=O)[C@H]1[C@H]2C[C@@H]3c4[nH]c5cc(OC)ccc5c4CCN3C[C@H]2C[C@@H](OC(=O)c2cc(OC)c(OC)c(OC)c2)[C@@H]1OC,11.6% (active)
21,CC12C(=O)OC(=O)C1(C)C1CCC2O1 (stereo not drawn),-4% (inactive)
22,C=Cc1c(C)c2cc3[nH]c(cc4nc(cc5nc(cc1[nH]2)C(C)=C5CCC(=O)O)C(CCC(=O)O)=C4C)c(C)c3C=C,-1.1% (inactive)

row,Compound,inhibition
1,COC(=O)C(C)(N)Cc1ccc(O)cc1 (stereo not drawn),-0.8% (inactive)
2,C[N+](C)(C)CCOP(=O)(O)OP(=O)([O-])OC[C@H]1O[C@@H](n2ccc(N)nc2=O)C(O)[C@H]1O (stereo partly drawn),-0.3% (inactive)
3,Nc1nc2[nH]c(=O)cnc2c(=O)[nH]1,2.6% (active)
4,COc1ccccc1N1CCN(CC(O)COc2cccc3ccccc23)CC1 (stereo not drawn),8.9% (active)
5,O=S(=O)(c1cccc2c(Cl)cccc12)N1CCCNCC1,0.5% (active)
6,C[C@](N)(Cc1ccc(O)c(O)c1)C(=O)O,8.7% (active)
7,CCNc1nc2c(ncn2[C@H]2C[C@H](O)[C@@H](CO)O2)c(=O)[nH]1,-0.7% (inactive)
8,Cc1cccc(C)c1OCC(N)C(C)C (stereo not drawn),4.5% (active)
9,N#Cc1cc([N+](=O)[O-])c2sc(C(N)=O)[n+]([O-])c2c1,2.3% (active)
10,Nc1c2c(nc3ccccc13)CCCC2O (stereo not drawn),-1% (inactive)
11,N=C(N)SCCc1cnc[nH]1,2.7% (active)
12,CN[C@H](CC(=O)O)C(=O)O,2.3% (active)
13,Nc1ncnc2n[nH]c(Nc3ccc(F)cc3)c12,19.7% (active)
14,CN1CCC2(CCN3CCc4c(oc5ccccc45)C3C2)N(C)C1=O (stereo not drawn),-6.5% (inactive)
15,CC(CN1c2ccccc2Sc2ccccc21)N(C)C (stereo not drawn),43.7% (active)
16,CC1(C)C(=O)N(CCN2CCC(C(=O)c3ccc(F)cc3)CC2)c2ccccc21,-1.4% (inactive)
17,CCCCCCCCCCCCCCSCC(=O)O,-7.6% (inactive)
18,CCNC(=O)N1CCN(CCCC(c2ccc(F)cc2)c2ccc(F)cc2)CC1,-0.9% (inactive)
19,CCn1nc(C(=O)O)c(=O)c2cc3c(cc21)OCO3,3.1% (active)
20,CCCCC1C(=O)N(c2ccccc2)N(c2ccccc2)C1=O,-5.9% (inactive)
21,NC(N)=NC(=O)Cc1c(Cl)cccc1Cl,-6.8% (inactive)
22,Cn1cc(C(=O)OCC2CCN(CCNS(C)(=O)=O)CC2)c2ccccc21,-2.2% (inactive)

row,Compound,inhibition
1,CN(C)c1cc2c(Nc3ccc4c(cnn4Cc4ccccc4)c3)ncnc2cn1,-0.7% (inactive)
2,CC(C)NCC(O)COc1ccc(CC(N)=O)cc1 (stereo not drawn),-2% (inactive)
3,CN(C)CCC(c1ccc(Cl)cc1)c1ccccn1 (stereo not drawn),2.8% (active)
4,Cc1ccc(Cl)c(Nc2ccccc2C(=O)O)c1Cl,6.2% (active)
5,[Li+],0% (inactive)
6,CN(C)CCC(c1ccccc1)c1ccccn1 (stereo not drawn),1.1% (active)
7,CC(N)(Cc1ccc(O)c(O)c1)C(=O)O (stereo not drawn),2.4% (active)
8,c1ccc(CN2CCC3(CCCc4ccccc43)CC2)cc1,3.6% (active)
9,C=CCN1CCc2c(cc(O)c(O)c2Br)[C@@H](c2ccccc2)C1,26.8% (active)
10,CCCN(CCc1ccccc1)C1CCc2c(O)cccc2C1 (stereo not drawn),-0.3% (inactive)
11,CN(C)CCCC1(c2ccc(F)cc2)OCc2cc(C#N)ccc21 (stereo not drawn),-4.9% (inactive)
12,COc1cc2c(cc1OC)C1CC(=O)C(CC(C)C)CN1CC2 (stereo not drawn),2.6% (active)
13,CCc1cccc2c3c([nH]c12)C(CC)(CC(=O)O)OCC3 (stereo not drawn),9.9% (active)
14,O=C(O)COCCN1CCN(C(c2ccccc2)c2ccc(Cl)cc2)CC1 (stereo not drawn),0.5% (active)
15,O=c1c(-c2ccc(O)cc2)coc2cc(O)ccc12,7.6% (active)
16,N[C@H](C(=O)O)[C@H](O)C(=O)O,0.9% (active)
17,CC(C)(CO)Cc1cc(C(C)(C)C)c(O)c(C(C)(C)C)c1,4.9% (active)
18,CNc1ncnc2c1ncn2[C@@H]1O[C@H](CO)[C@H](O)C1O (stereo partly drawn),-6.8% (inactive)
19,Cn1c(=O)c2[nH]c(C3CCCC3)nc2n(C)c1=O,3.9% (active)
20,CCN1C(=O)C=CC1=O,-3.8% (inactive)
21,COc1cc(C(O)CO)ccc1OS(=O)(=O)O (stereo not drawn),0.6% (active)
22,Nc1ccn([C@H]2CC[C@@H](CO)O2)c(=O)n1,-3.2% (inactive)

row,Compound,inhibition
1,CC(=O)SC1CC2=CC(=O)CC[C@]2(C)C2CC[C@@]3(C)C(CC[C@@]34CCC(=O)O4)C12 (stereo partly drawn),-4.3% (inactive)
2,CCCN1C[C@H](CSC)C[C@@H]2c3cccc4[nH]cc(c34)C[C@H]21,7.8% (active)
3,O=C(/C=C/c1ccc(O)cc1)c1ccc(O)cc1O,20.8% (active)
4,CN(C)C(N)=NCCC[C@H](N)C(=O)O,0.3% (active)
5,C[C@]12C=CC(=O)C=C1CC[C@@H]1C2=CC[C@]2(C)[C@@H](C(=O)CN3CCN(c4cc(N5CCCC5)nc(N5CCCC5)n4)CC3)CC[C@@H]12,-5.3% (inactive)
6,C[C@]12CC[C@@H]3c4ccc(O)cc4CC[C@H]3[C@@H]1CC[C@@H]2O,5.6% (active)
7,CNC[C@H](O)c1cccc(O)c1,-3.5% (inactive)
8,COC(=O)Nc1nc2ccc(C(=O)c3cccs3)cc2[nH]1,-0.8% (inactive)
9,CCCCCCCCCC(=O)NC(CN1CCOCC1)[C@H](O)c1ccccc1 (stereo partly drawn),4.7% (active)
10,CCOC(=O)C12CC1/C(=N/O)c1ccccc1O2 (stereo not drawn),0.7% (active)
11,CN1C[C@H](C(=O)N[C@]2(C)O[C@@]3(O)[C@@H]4CCCN4C(=O)[C@H](Cc4ccccc4)N3C2=O)C[C@@H]2c3cccc4[nH]cc(c34)C[C@H]21,10% (active)
12,C#C[C@]1(O)CC[C@H]2[C@@H]3CCC4=Cc5oncc5CC4(C)[C@H]3CCC21C (stereo partly drawn),3.6% (active)
13,CC(O)C(O)[C@H]1CNc2nc(N)[nH]c(=O)c2N1 (stereo partly drawn),1.5% (active)
14,COc1ccc(CN(CCN(C)C)c2ccccn2)cc1,1.5% (active)
15,O=C(O)C1=CCNCC1,-1.6% (inactive)
16,NC(=O)CNCCC(c1ccccc1)c1ccccc1,2.2% (active)
17,NC1(C(=O)O)CC1,5.5% (active)
18,CCCCNc1cc(C(=O)O)cc(S(N)(=O)=O)c1Oc1ccccc1,-3.4% (inactive)
19,O=C(O)CP(=O)(O)O,-4% (inactive)
20,O=C(Nc1ccccc1)c1cc([N+](=O)[O-])ccc1Cl,1.2% (active)
21,CCCNC(=O)NS(=O)(=O)c1ccc(Cl)cc1,0.2% (active)
22,COc1ccc2c(c1)c(CC(=O)O)c(C)n2C(=O)c1ccc(Cl)cc1,4.9% (active)

row,Compound,inhibition
1,COCCOC(=O)C1=C(C)NC(C)=C(C(=O)OC(C)C)C1c1cccc([N+](=O)[O-])c1 (stereo not drawn),-2.5% (inactive)
2,CC(C)NCC(O)c1ccc(O)c(O)c1 (stereo not drawn),4.8% (active) and 11.3% (active)
3,CN(C)c1nc(N(C)C)nc(N(C)C)n1,-0.9% (inactive)
4,O=C(O)CCCC[C@@H]1CCSS1,-2.4% (inactive)
5,O=C(CCCN1CCC(O)(c2ccc(Cl)cc2)CC1)c1ccc(F)cc1,-4% (inactive)
6,Cc1ccc(C(=O)Nc2ccc(S(=O)(=O)[O-])c3c2C(S(=O)(=O)[O-])=[C+]C(S(=O)(=O)O)=[C+]3)cc1NC(=O)c1cccc(NC(=O)Nc2cccc(C(=O)Nc3cc(C(=O)Nc4ccc(S(=O)(=O)[O-])c5c4C(S(=O)(=O)[O-])=[C+]C(S(=O)(=O)O)=[C+]5)ccc3C)c2)c1,-5.3% (inactive)
7,C#CCN1C(C)=C(C(=O)OC)C(c2cccc([N+](=O)[O-])c2)C(C(=O)OCC)=C1C (stereo not drawn),-3% (inactive)
8,Cc1nc(N=NC2=[C+]C3=C(C=C([N+](=O)[O-])[C+]=C3S(=O)(=O)[O-])C(S(=O)(=O)[O-])=[C+]2)c(COP(=O)([O-])O)c(C=O)c1O,2.8% (active)
9,CC(=O)O[C@H]1CC2(C)[C@@H](C[C@@H](O)[C@H]3[C@@]4(C)CC[C@@H](O)[C@@H](C)[C@@H]4CC[C@@]32C)/C1=C(/CCC=C(C)C)C(=O)O (stereo partly drawn),2.7% (active)
10,C=C/C(C)=C/[C@@]1(C)SC(=O)C(C)=C1O,-4.2% (inactive)
11,C[C@H]1O[C@@H](n2cc(F)c(=O)[nH]c2=O)[C@H](O)[C@@H]1O,4.5% (active)
12,Fc1cccc(/C=N/N=C/c2cccc(F)c2)c1,1.9% (active)
13,COc1cccc(OC)c1OCCNCC1CSc2ccccc2O1 (stereo not drawn),-0.7% (inactive)
14,CC(=O)/C=C1\C(=O)N(C)c2ccccc21,7.8% (active)
15,CN(C)CCCN1c2ccccc2Sc2ccc(C(F)(F)F)cc21,24.1% (active)
16,CSc1ccccc1N1CCN(CCCCCC(=O)NC2CCCc3ccccc32)CC1 (stereo not drawn),-1.2% (inactive)
17,Cn1cc(C2=C(c3ccc(Cl)cc3Cl)C(=O)NC2=O)c2ccccc21,-1.7% (inactive)
18,CCOC(=O)C(C)(C)Oc1ccc(Cl)cc1,-1.7% (inactive)
19,CC(C)(C)C(=O)Oc1ccc(S(=O)(=O)Nc2ccccc2C(=O)NCC(=O)O)cc1,-1% (inactive)
20,NCCCCN,-2.1% (inactive)
